{"source": "PubChem BioAssay AID1565", "about": "(Sanford-Burnham Center for Chemical Genomics, 2009)", "note": "Screen size: about 290,000 compounds; about 3,200 (1.1%) were called active. This excerpt belongs to a sample that is enriched for actives. A number with no mark means an inactive call. No stated cut-off is given here; in the data, active means inhibition above about 60%; inactive means the rest.", "data": [{"biological_target": "Phosphoethanolamine/phosphocholine phosphatase (Homo sapiens) (UniProt Q8TCT1)", "sequence (Q8TCT1 whole entry, looked up)": "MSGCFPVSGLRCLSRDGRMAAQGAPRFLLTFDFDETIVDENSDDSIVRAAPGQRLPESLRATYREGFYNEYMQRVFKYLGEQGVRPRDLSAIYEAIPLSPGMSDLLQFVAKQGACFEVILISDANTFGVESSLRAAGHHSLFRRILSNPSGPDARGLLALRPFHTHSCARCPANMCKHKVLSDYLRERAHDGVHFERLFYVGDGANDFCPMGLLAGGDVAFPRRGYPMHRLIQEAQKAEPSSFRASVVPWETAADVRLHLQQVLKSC", "assay": "PubChem AID 1565", "conditions": "recombinant PHOSPHO1, absorbance phosphatase assay; at 13.3 µM; hits give high values", "values": [{"smiles": "O=C(CSc1nc2ccc(Nc3nc(N4CCOCC4)nc(N4CCOCC4)n3)cc2s1)NCc1ccco1", "inhibition": "16.2%"}, {"smiles": "C=CCn1c(SCn2nnc3ccccc3c2=O)nnc1-c1ccc(Cl)cc1", "inhibition": "94.8% (active)"}, {"smiles": "COc1ccc(N(C)C(=O)C2CCN(S(=O)(=O)c3cccc4nsnc34)CC2)cc1", "inhibition": "6.8%"}, {"smiles": "COc1ccc(OC)c(NC(=O)C2CCCN2S(=O)(=O)c2cccc3nsnc23)c1", "note": "(centres undefined)", "inhibition": "20.7%"}, {"smiles": "CCc1ccc(N(CC(=O)NCc2cccnc2)S(=O)(=O)c2ccccc2)cc1", "inhibition": "4.5%"}, {"smiles": "C/C(=N/NC(=O)c1ccc(NC(=O)c2ccc(F)cc2)cc1)c1ccccc1", "inhibition": "-99%"}, {"smiles": "CCCCCCC(=O)Nc1nc(C)c(-c2csc(Nc3cc(Cl)ccc3OC)n2)s1", "inhibition": "96.2% (active)"}, {"smiles": "O=C(COc1ccc(S(=O)(=O)N2CCOCC2)cc1Cl)N1CCOCC1", "inhibition": "19%"}, {"smiles": "CCCC(C)NC(=O)C1CCN(C(=O)C2CC(=O)N(c3ccc(C)cc3)C2)CC1", "note": "(centres undefined)", "inhibition": "14.2%"}, {"smiles": "CN(C(=O)CCN1C(=O)/C(=C/c2ccccc2F)SC1=S)C1CCS(=O)(=O)C1", "note": "(centres undefined)", "inhibition": "52.6%"}, {"smiles": "CCCNC(=O)CCn1nc(-c2ccccc2)c2ccccc2c1=O", "inhibition": "19.9%"}, {"smiles": "N#Cc1ccccc1S(=O)(=O)N1CCN(C(=O)c2cc(-c3ccccc3)nn2-c2ccccc2)CC1", "inhibition": "14.5%"}, {"smiles": "O=C(Nc1ccc2ccccc2c1)/C(=C/c1cccc(Br)c1)NC(=O)c1ccco1", "inhibition": "-2.2%"}, {"smiles": "CCn1c(SCC(=O)NCc2ccco2)nnc1-c1ccc(N)cc1", "inhibition": "42.7%"}, {"smiles": "O=c1cc(Cl)c2ccccc2n1-c1ccccc1", "inhibition": "19.9%"}, {"smiles": "COC(=O)C1CCCCN1C(=O)c1ccc(OC2CCN(C(C)=O)CC2)c(OC)c1", "note": "(centres undefined)", "inhibition": "57.6%"}, {"smiles": "Brc1ccc(-c2nnc(-c3ccccc3)o2)o1", "inhibition": "-10.5%"}, {"smiles": "COc1ccc(C(=O)CSc2nnc(-c3ccco3)o2)cc1", "inhibition": "36.7%"}, {"smiles": "O=C1C(=O)N(CCN2CCOCC2)C(c2cccc(Cl)c2)/C1=C(/O)c1ccc2c(c1)OCO2", "note": "(centres undefined)", "inhibition": "24%"}, {"smiles": "CN1C/C(=C/c2cccs2)C(=O)/C(=C\\c2cccs2)C1", "inhibition": "16.1%"}, {"smiles": "COc1ccc(CN(C)C(=O)c2cc(-c3ccc(C)cc3C)nc3ccccc23)c(OC)c1OC", "inhibition": "31.9%"}, {"smiles": "CS(=O)(=O)NCc1ccc(C(=O)NCc2ccccc2)cc1", "inhibition": "-10%"}, {"smiles": "Cc1ccc(CNC(=O)CN2CCN(Cc3ccc(Cl)cc3)C2=O)cc1", "inhibition": "4.8%"}, {"smiles": "COCCNC(=O)c1ccc2nc(Cc3ccc(OC)c(OC)c3)oc2c1", "inhibition": "-8.2%"}, {"smiles": "O=C(N/N=C/c1ccc(Cl)c(Cl)c1)c1ccc2nc[nH]c2c1", "inhibition": "29.8%"}, {"smiles": "COc1ccc(C(=O)NNC(=S)NC(=O)c2ccccc2)cc1", "inhibition": "19.1%"}, {"smiles": "COc1ccc(N(CC(=O)N2CCOCC2)S(=O)(=O)c2ccccc2)cc1Cl", "inhibition": "12.6%"}, {"smiles": "CCCCn1c(SCc2ncc(-c3ccccc3)o2)nc2cc(S(N)(=O)=O)ccc21", "inhibition": "75.4% (active)"}, {"smiles": "O=C(O)c1ccccc1CSc1nc2ccccc2s1", "inhibition": "-3.9%"}, {"smiles": "COc1ccc(C)cc1-n1nnnc1SCC(=O)c1cc(C)n(Cc2ccco2)c1C", "inhibition": "90.1% (active)"}, {"smiles": "O=c1ccc(-c2ccc(S(=O)(=O)Nc3ccccc3)o2)n[nH]1", "inhibition": "1%"}, {"smiles": "CCCc1nc(-c2cc3cc(C)ccc3[nH]c2=O)no1", "inhibition": "76.8% (active)"}, {"smiles": "O=C(C1CC(=O)N(c2ccc(F)cc2)C1)N1CCN(c2ccccc2)CC1", "note": "(centres undefined)", "inhibition": "42.6%"}, {"smiles": "Cc1cc(Cl)c2oc(C(=O)N(C)C(C)c3ccccn3)c(C)c2c1", "note": "(centres undefined)", "inhibition": "18.5%"}, {"smiles": "O=C(Cn1nnc2ccccc2c1=O)NCc1ccc(Cl)cc1", "inhibition": "62.9% (active)"}, {"smiles": "COc1ccc(CNC(=O)C(C)n2nc(C)c3c(C)n(-c4ccccc4)nc3c2=O)c(OC)c1", "note": "(centres undefined)", "inhibition": "64.7% (active)"}, {"smiles": "Cc1cc(/C=N/Nc2ccc([N+](=O)[O-])cn2)c(C)n1-c1cccc(C(=O)O)c1", "inhibition": "15.9%"}, {"smiles": "Cc1cccc(NC(=O)c2sc3nc(N4CCOCC4)c4c(c3c2N)CCCC4)c1", "inhibition": "21.8%"}, {"smiles": "CCOC(=O)CNC(=O)CSc1nnc(COc2ccc(Cl)cc2)n1CC", "inhibition": "95.8% (active)"}, {"smiles": "CC(=O)c1ccc(N2CCN(C(=O)CCNC(=O)Cn3ccc4ccccc4c3=O)CC2)cc1", "inhibition": "39.1%"}, {"smiles": "COc1ccc2c(c1)c1nc3n(c(=O)c1n2CC(=O)Nc1ccccc1)CCS3", "inhibition": "-27.3%"}, {"smiles": "C/C(=N\\Nc1cccc(C(=O)O)c1)c1ccc2c(c1)Nc1ccccc1S2", "inhibition": "81.3% (active)"}, {"smiles": "O=C(Nc1cccc(F)c1)N1C2CCC1CC(O)(c1cccnc1)C2", "note": "(centres undefined)", "inhibition": "61.5% (active)"}, {"smiles": "Cn1cc(Cl)c(C(=O)NNC(=S)Nc2cccc(Cl)c2)n1", "inhibition": "-35.3%"}, {"smiles": "Nc1ccc(-c2nnc(-c3ccccc3)o2)cc1", "inhibition": "4.2%"}, {"smiles": "Clc1cccc(CN2COc3c(cc(Cl)c4cccnc34)C2)c1", "inhibition": "-4%"}, {"smiles": "Cc1ccccc1N1CCN(C2CCCN(C(=O)c3cn4c(C)cccc4n3)C2)CC1", "note": "(centres undefined)", "inhibition": "22.3%"}, {"smiles": "CC(=O)NCC(=O)N1CCC(n2nccc2NC(=O)CCCc2ccccc2)CC1", "inhibition": "65.8% (active)"}, {"smiles": "O=C(NCCCc1ccccc1)C(=O)c1c[nH]c2ccccc12", "inhibition": "38.2%"}, {"smiles": "NS(=O)(=O)c1ccc(CCNC(=O)Nc2ccc(Cl)cc2)cc1", "inhibition": "14.1%"}, {"smiles": "Cc1ccnc(NC(=O)C(C)N2C(=O)c3ccccc3C2=O)c1", "note": "(centres undefined)", "inhibition": "60% (active)"}, {"smiles": "COc1ccc2[nH]c(C(=O)N/N=C/c3cc(OC)c(OC)c(OC)c3)cc2c1", "inhibition": "9.8%"}, {"smiles": "COc1cccc2cc(C(N)=O)/c(=N\\NC(=O)c3ccccc3)oc12", "inhibition": "43.7%"}, {"smiles": "COc1cccc(CNC(=O)C2CCCN(c3ncnc4c3nc3n4CCCCC3)C2)c1", "note": "(centres undefined)", "inhibition": "-55.9%"}, {"smiles": "Cc1cc(-c2ccc(C)c(S(=O)(=O)Nc3ccc(S(N)(=O)=O)cc3)c2)on1", "inhibition": "44.5%"}, {"smiles": "Cc1ccc(OCC(=O)NC(C)c2ccccc2)cc1C", "note": "(centres undefined)", "inhibition": "-16.6%"}, {"smiles": "C/C(CC(=O)NCc1ccc(Cl)cc1)=N\\NC(=O)COc1ccc(C)cc1Br", "inhibition": "41.6%"}, {"smiles": "Cc1ccc(-n2c(C)cc(/C=N/Nc3ccc([N+](=O)[O-])cn3)c2C)c(C)c1", "inhibition": "98.7% (active)"}, {"smiles": "COc1ccc(OCCC(=O)c2ccc(OC)cc2)cc1", "inhibition": "20%"}, {"smiles": "C(=C\\c1ccccc1)/CSc1nnc(-c2cccnc2)n1Cc1ccco1", "inhibition": "70.5% (active)"}, {"smiles": "O=S1(=O)N=C(N(CCO)/N=C/c2ccccc2F)c2ccccc21", "inhibition": "28.4%"}, {"smiles": "COc1ccccc1OCCOc1ccc(/C=C2\\C(=N)N3N=C(C)SC3=NC2=O)cc1", "inhibition": "19.1%"}, {"smiles": "Cc1cccc(C(=O)N2CCCN(C(=O)c3cccc(C)c3)CC2)c1", "inhibition": "8.5%"}, {"smiles": "COc1ccc(CCNC(=O)C2CCCN2C(=O)Nc2ccccc2)cc1OC", "note": "(centres undefined)", "inhibition": "23.5%"}, {"smiles": "O=C(NCc1ccccc1)c1onc(CSc2nc3ccccc3[nH]2)c1C(=O)NCc1ccccc1", "inhibition": "15.1%"}, {"smiles": "Cc1ccc(-n2c(Cc3cccs3)nnc2SCC(=O)OC(C)C)cc1", "inhibition": "4.6%"}, {"smiles": "O=C1NC(c2ccncc2)Nc2sc3c(c21)CCCC3", "note": "(centres undefined)", "inhibition": "97.6% (active)"}, {"smiles": "COC(=O)c1ccc(CN2CCCC(C(=O)Nc3cccc(-n4cnnn4)c3)C2)cc1", "note": "(centres undefined)", "inhibition": "22.6%"}, {"smiles": "Cc1nn(C)c(C)c1C(C)NC(=O)c1ccc(OC2CCN(Cc3ccccn3)CC2)cc1", "note": "(centres undefined)", "inhibition": "18.5%"}, {"smiles": "Cc1cc(N2CCN(S(=O)(=O)c3ccc(C)c(C)c3)CC2)c2ccccc2n1", "inhibition": "-5.3%"}, {"smiles": "O=C(COC(=O)c1ccc(F)cc1)NCCCc1ccccc1", "inhibition": "24.1%"}, {"smiles": "C/C(=C\\c1ccccc1)C1NC(=O)c2c(sc3c2CCCC3)N1", "note": "(centres undefined)", "inhibition": "12.2%"}, {"smiles": "Cc1nn(CC(=O)NCCc2ccccc2)c(=O)c2cc3occc3n12", "inhibition": "-36.2%"}, {"smiles": "CC(C)(C)c1ccc(SCCc2ccncc2)cc1", "inhibition": "13.8%"}, {"smiles": "COc1ccc(C(=O)OCC(=O)NCCCc2ccccc2)cc1OC", "inhibition": "17.9%"}, {"smiles": "Cc1nc2ccc(C(=O)N3CCN(c4ccccc4)CC3)cc2s1", "inhibition": "-38.4%"}, {"smiles": "Cc1nc(NC(=O)c2cccc(Cl)c2)sc1-c1csc(Nc2cccc(Cl)c2)n1", "inhibition": "19.2%"}, {"smiles": "CC(C)[C@@H]1COC(c2cccc(C3=N[C@H](C(C)C)CO3)c2)=N1", "inhibition": "-1.7%"}, {"smiles": "O=C(CSc1nnc(-c2ccco2)n1CC1CCCO1)c1ccccc1", "note": "(centres undefined)", "inhibition": "69.4% (active)"}, {"smiles": "CC(=O)N[C@@H](C)C(=O)N1CCC(n2nccc2NC(=O)CCCc2ccccc2)CC1", "inhibition": "61.6% (active)"}, {"smiles": "CC(C)Cc1nnc(NC(=O)CN2C(=O)NC3(CCCCC3)C2=O)s1", "inhibition": "24%"}, {"smiles": "Cc1ccc(OCc2cc(C(=O)N(C)CCn3ccnc3C)no2)cc1C", "inhibition": "25%"}, {"smiles": "COc1cc(NC(=O)C2CC(c3ccccc3O)=NO2)c(OC)cc1Cl", "note": "(centres undefined)", "inhibition": "24.3%"}, {"smiles": "CCOC(=O)c1c(NC(=O)CSc2nccc(=O)[nH]2)sc(C)c1C", "inhibition": "22.2%"}, {"smiles": "CN(C)c1cccc(C(=O)N2CCC(n3nccc3NC(=O)C3CCOC3)CC2)c1", "note": "(centres undefined)", "inhibition": "27.6%"}, {"smiles": "NC(=S)c1ccc(C(N)=S)o1", "inhibition": "95.9% (active)"}, {"smiles": "CC(=O)Nc1ccc(NC(=O)c2sc3nc4c(c(-c5ccc(C)cc5)c3c2N)CCC4)cc1", "inhibition": "14.1%"}, {"smiles": "CCCn1c(SCC(=O)N2CCc3ccccc32)nnc1-c1ccncc1", "inhibition": "1.6%"}, {"smiles": "Cc1cc(=O)oc2c3c(cc(OCC(=O)NCc4ccccn4)c12)OC(C)(C)CC3", "inhibition": "34.3%"}, {"smiles": "O=S(=O)(Nc1ccc2[nH]ncc2c1)c1ccccc1Cl", "inhibition": "-129%"}, {"smiles": "S=c1[nH]nc(COc2ccccc2)n1-c1ccccc1", "inhibition": "-11.2%"}, {"smiles": "S=c1[nH]nc(-c2ccc(Cl)cc2)n1CC1CCCO1", "note": "(centres undefined)", "inhibition": "90.4% (active)"}, {"smiles": "COc1ccc2[nH]c(=O)c(-c3noc(-c4ccc(F)cc4)n3)cc2c1", "inhibition": "80.2% (active)"}, {"smiles": "O=C(CN(C(=O)c1csnn1)c1ccc(Br)cc1)NC1CCCC1", "inhibition": "26.9%"}, {"smiles": "C/C(=N\\Nc1nc(Nc2ccccc2)nc(N2CCOCC2)n1)c1cccs1", "inhibition": "24.8%"}, {"smiles": "Cc1cccc(CNS(=O)(=O)c2ccc(-c3cnc(C4CC4)o3)cc2)c1", "inhibition": "32.9%"}, {"smiles": "Cc1cccc(N2Cc3ccccc3C2=NC(=O)c2ccc(Cl)nc2)c1", "inhibition": "-3.9%"}, {"smiles": "C=CCn1c(-c2ccc3[nH]c(C)c(C)c3c2)n[nH]c1=S", "inhibition": "98.8% (active)"}, {"smiles": "CS(=O)(=O)c1sc2nc(-c3ccccc3)cc(-c3ccccc3)c2c1N", "inhibition": "94.5% (active)"}]}]}
